Out of some 48,000 compounds screened, about 450 (0.94%) were called active. Inconclusive results (about 19%) are left out. The call rests on the fitted dose curve; in most records, active means well fitted inhibition curve with a large enough effect; inconclusive means small, poorly fitted or top-dose-only effect; inactive means no such curve, though single readings can be large or run the other way. The sample as a whole holds a higher share of actives than the screen did.
Assay: Primary qHTS for Identification of Small Molecule Inhibitors of Huntingtin Promoter Activity; further: nearly all actives have a fitted effect of over 50% in size
Details: HEK293 HTT promoter firefly luciferase reporter (activity 0% = vehicle and -100% = no light), 24 h; series mostly up to 57.5 µM; activity change, negative = inhibition: at the top concentration
Excerpt: Assay Provider: Russell L. Margolis M.D.
Department Neurology, Johns Hopkins University School of Medicine, Baltimore, MD
Huntington's Disease (HD) is a neurodegenerative disorder caused by a CAG repeat expansion in exon 1 of huntingtin (HTT). While there are currently no disease-modifying treatments for HD, recent efforts have focused on development of nucleotide-based therapeutics to lower HTT expression. As an alternative to siRNA or oligonucleotide methods, we hypothesized that suppression of HTT expression might be accomplished by small molecules that either (1) directly decrease HTT expression by suppressing HTT promoter activity or (2) indirectly decrease HTT expression by increasing the promoter activity of HTT-AS, the gene antisense to HTT that appears to inhibit expression of HTT.
We developed and employed a high throughput screen for modifiers of HTT and HTT-AS promoter activity using luminescent reporter HEK293 cells; of the 52,041 compounds tested, we identified 898 replicable hits. We used a rigorous stepwise approach to assess compound toxicity and the capacity of the compounds to specifically lower huntingtin protein in 5 different cell lines, including HEK293 cells, HD lymphoblastoid cells, mouse primary neurons, HD iPSCs differentiated into cortical-like neurons, and HD hESCs. We found no compounds which were able to lower huntingtin without lowering cell viability in all assays, though the potential efficacy of a few compounds at non-toxic doses could not be excluded.
SEQUENCE No. (1, 2, 3, etc.); […] (e.g., Cells, Incubation, Reagent, etc.); VALUE and DESCRIPTION.
1; Reagent; 4 uL; 2,500 Hek293 luciferase reporter cells per wells
3; Compound; 23 nL; Control inhibitor / compound library
5; Reagent; 2.5 uL; Firefly Luc reagent; Dual-Glo Luciferase Reporter Assay System (Promega)
6; Time; 10 min; room temperature incubation
7; Detection; Luminescence; FLuc
NOTES (numbers refer to sequence above)
1; High-throughput screening, measuring luminescence from a Hek293 luciferase reporter, was performed in 1,536 well white-walled tissue-culture treated plates. 2,500 cells were plated in 4 µL of Opti-MEM per well using a Multidrop Combi Reagent Dispenser (ThermoFisher).
2; Assay plates were cultured for 24 hours.
3; Control inhibitor (PTC124; final concentration of 50 uM) and compound library (at final concentrations of 460 nM - 57.5 uM) were added to the assay plate using the Kalypsis Pintool Robotic System equipped with 1536 pinheads.
4; Cells were then incubated for 24 hours at 37 degrees C prior to luminescence measurements.
5; In all cases, luminescence was measured using the Dual-Glo Luciferase Reporter Assay System (Promega) following the manufacturer's instructions.
6; Room temperature incubation.
7; Luminescence signal was obtained using the PerkinElmer ViewLux plate reader. Results were normalized to vehicle control (0% activity) and zero RLU (-100% activity).
Potency means the concentration at half of the fitted maximal effect.

SMILES | activity change, negative = inhibition | Potency
COc1ccc2c(c1)c(=O)c(S(=O)(=O)c1ccc(F)cc1)cn2CC(=O)Nc1ccc(C)cc1C | -9.64% (inactive) | 
Cc1ccc(Cl)cc1-n1ncc2c(N3CCC(C(N)=O)CC3)ncnc21 | -30.7% (inactive) | 
COc1ccc2c(c1)C=C(C(=O)NCc1cc(Br)ccc1OC)CO2 | -23.7% (inactive) | 
Cc1ccc(NC(=O)c2oc3ccc(S(=O)(=O)N4CCCCC4)cc3c2C)cc1Cl | -15.5% (inactive) | 
CCN(CCCNC(=O)c1cc2c(=O)n(CC)c3ccccc3c2s1)Cc1ccccc1 | 3.33% (inactive) | 
CCOc1ccc2oc(=O)cc(CN3CCN(C(=O)c4ccc(F)cc4)CC3)c2c1 | -21.1% (inactive) | 
CCOc1ccccc1NC(=O)CN1CCN(S(=O)(=O)c2ccc(Br)cc2)CC1 | -13.4% (inactive) | 
COc1ccc(NC(=O)c2ccc3nc(CCc4ccccc4)oc3c2)c(OC)c1 | 36.9% (inactive) | 
CCOc1cc(-c2nnc(SCC(=O)NC3CCCCC3)nc2-c2ccc(OC)c(OCC)c2)ccc1OC | -8.07% (inactive) | 
CCN(CC)S(=O)(=O)c1ccc2c(c1)N(CC(=O)NCC(C)c1ccccc1)C(=O)CO2 (stereo unspecified) | -11.4% (inactive) | 
COc1ccc(Nc2ncc(C(=O)Nc3cc(C)ccc3OC)c3ccccc23)cc1 | -18.3% (inactive) | 
CC(C)c1ccc(NC(=O)c2cc(S(=O)(=O)N3CCc4ccccc4C3)ccc2F)cc1 | -20% (inactive) | 
Cc1ccc(Cl)cc1N1CCN(S(=O)(=O)c2cc3[nH]c(=O)c(=O)[nH]c3cc2C)CC1 | -8.72% (inactive) | 
O=S(=O)(c1ccc(Br)cc1)c1nnn2c1nc(N1CCOCC1)c1sccc12 | 7.1% (inactive) | 
Cc1ccc(-c2nn(CCC(=O)Nc3ccc(Cl)c(Cl)c3)c(=O)c3ccccc23)cc1 | -9.37% (inactive) | 
CCCNC(=O)c1ccc2c(c1)ncn2-c1ccc(C)cc1C | -9.41% (inactive) | 
CSc1nc(-c2ccc(F)cc2)nc2c1Cc1c(CO)cnc(C)c1O2 | -12.1% (inactive) | 
Cc1ccc2nc(CNC(=O)c3ccccc3)[nH]c2c1 | 0% (inactive) | 
Cc1c(C(=O)N(C)C)sc2c1c(=O)n(-c1ccc(F)cc1)c(=O)n2CC(=O)N(C)c1ccccc1 | -16.9% (inactive) | 
Cc1cccc(N2CCN(C(=O)c3ccc(Nc4nc5ccccc5n5nnnc45)cc3)CC2)c1C | 16.4% (inactive) | 
COc1ccc(C(=O)NCC(c2ccc(N(C)C)cc2)N2CCc3ccccc32)c(OC)c1 (stereo unspecified) | -17.2% (inactive) | 

SMILES | activity change, negative = inhibition | Potency
CC(C)(C)OC(=O)N1CCC(c2c(C(=O)NCc3ccccn3)cnn2-c2ccc(F)cc2)CC1 | -10.4% (inactive) | 
COc1ccccc1NC(=O)c1cc(C2CC2)nc2c1c(C)nn2-c1ccc(C)cc1 | -10.5% (inactive) | 
O=C(c1cccc(Cl)c1)N1CCN(CCc2ccncc2)CC1 | -11.7% (inactive) | 
COCCCNC(=O)CN1C(=O)CSc2ccc(S(=O)(=O)N3CCOCC3)cc21 | -9.25% (inactive) | 
Cc1ccc(Oc2c(C(F)(F)F)oc3c(CN4CCCCC4)c(O)ccc3c2=O)cc1 | -41.6% (inactive) | 
O=C(COc1ccccc1)NCc1ccc2c(c1)CCN2C(=O)c1ccc(F)cc1 | -29.6% (inactive) | 
Cc1ccc(CCNC(=O)c2ccc(CNS(=O)(=O)c3ccc(C)cc3)cc2)cc1 | -5.53% (inactive) | 
COc1cccc(C(=O)c2sc3nc(-c4ccccc4)cc(C(F)(F)F)c3c2N)c1 | -24.4% (inactive) | 
CC(=O)N1CCCc2cc(S(=O)(=O)Nc3ccc(Cl)cc3F)ccc21 | -28.1% (inactive) | 
Cc1oc2ncnc(N3CCOCC3)c2c1C(=O)NCCc1ccccc1 | 19.5% (inactive) | 
O=C(/C=C/c1ccccc1)N1CCN(Cc2cc(=O)n3nc(-c4ccccc4F)sc3n2)CC1 | -11.1% (inactive) | 
COc1ccc(Cl)cc1N(C)C(=O)c1cc2c(=O)oc3ccc(C)cc3c2s1 | -0.88% (inactive) | 
CCOC(=O)c1cc2c(=O)n3ccccc3nc2n(CC2CCCO2)c1=NC(=O)c1ccc(C(C)(C)C)cc1 (stereo unspecified) | -8.51% (inactive) | 
O=C(Cn1c(=O)nc(-c2ccccc2)c2cc(Cl)ccc21)NCc1ccc(Cl)cc1 | -24% (inactive) | 
COc1ccc(S(=O)(=O)N2CCCCC2)cc1C(=O)NC1CCS(=O)(=O)C1 (stereo unspecified) | -15.4% (inactive) | 
CC(=O)N1CCCc2cc(S(=O)(=O)N3CCC(C(=O)NC4CCCCC4)CC3)ccc21 | -20.4% (inactive) | 
Cc1cc(-c2ccc(C)c(S(=O)(=O)N3c4ccccc4CC3C)c2)on1 (stereo unspecified) |  | 14.1 µM (active)
Cn1c(SCC(=O)N2CCCc3ccccc32)ncc(C(=O)Nc2ccc(F)cc2)c1=O | -4.61% (inactive) | 
Cc1cc(C)c(/C=C/c2onc(C)c2S(=O)(=O)N2CCC(C(=O)Nc3ccc(Cl)cc3C)CC2)c(C)c1 | 3.16% (inactive) | 
Cc1ccc(CSc2nc3cccnc3n2Cc2ccc(C(=O)NC3CC3)cc2)cc1 | 9.61% (inactive) | 
Cc1c(CCNC(=O)c2ccc(C(F)(F)F)cc2)sc2nc(-c3ccc(F)cc3)nn12 | 4.17% (inactive) | 

SMILES | activity change, negative = inhibition | Potency
COc1ccc(N2CCN(C(=O)c3cn(C)c4ccc(S(=O)(=O)N5CCOCC5)cc4c3=O)CC2)cc1 | -18.7% [at 11.5 µM] (inactive) | 
Cc1cc(NC(=O)CSc2ncc(C(=O)Nc3ccc(Cl)cc3)c(=O)n2C)no1 | -1.72% (inactive) | 
CCOc1ccc(NC(=O)C(=O)NCCc2csc3nc(-c4ccccc4F)nn23)cc1 | -5.73% (inactive) | 
COC(=O)c1ccccc1NC(=O)c1ccc2c(=O)n3c(nc2c1)CCCCC3 | 10.1% (inactive) | 
Fc1ccc(C(Nc2ccc(Cl)c(C(F)(F)F)c2)c2nnc(-c3ccccc3)o2)cc1 (stereo unspecified) | -35.9% (inactive) | 
Cc1ccc(Cl)cc1N1CCN(C(=O)CN2C(=O)COc3ccc(S(=O)(=O)N4CCOCC4)cc32)CC1 | -16.6% (inactive) | 
O=c1n(Cc2cccc(C(F)(F)F)c2)c2ccccc2c2nc(-c3ccccc3)nn12 | -9.87% (inactive) | 
Cc1cc(OCC(=O)NCC2(N(C)C)CCCCC2)cc(C)c1Cl | -5.14% (inactive) | 
COc1ccc(-c2noc(CSc3nc4ccc(C)cc4[nH]3)n2)cc1 |  | 28.2 µM (active)
CCN1CCN(c2ncnc3c2cnn3-c2ccc(C)c(C)c2)CC1 | -8.96% (inactive) | 
CC(C)c1ccc(NC(=O)C2CCN(c3nc(-c4ccc(C(C)C)cc4)no3)CC2)cc1 |  | 0.0891 µM (active)
O=C(c1ccc2c(c1)N(Cc1ccccc1)C(=O)c1ccccc1S2(=O)=O)N1CCCC1 | -7.16% (inactive) | 
O=C(O)c1ccc(Cn2c(SCc3ccc(F)cc3)nc3ccncc32)cc1 | 4.54% (inactive) | 
CCOC(=O)c1oc2ccc(S(=O)(=O)n3nc(-c4ccccc4OC)cc3N)cc2c1C |  | 12.6 µM (active)
COc1ccc(OC)c(-n2nnc3c(sc4nc(C)c(Br)c(C)c43)c2=O)c1 | -16% (inactive) | 
CCOc1ccc(NC(=O)C2CCN(S(=O)(=O)c3cc(-c4noc(C)n4)ccc3C)CC2)cc1 | -10.5% (inactive) | 
CCN(CC)CCNC(=O)CN1N=C(c2ccc(OC)cc2)CCC1=O | -8.91% (inactive) | 
COc1ccc(-c2cc(-c3nc(-c4cc(OC)c(OC)c(OC)c4)no3)[nH]n2)c(OC)c1 | -15.4% (inactive) | 
CCN(C(=O)Cn1c(=O)nc(-c2ccccc2)c2cc(Cl)ccc21)c1cccc(C)c1 | -4.22% (inactive) | 

Source: PubChem BioAssay AID1508623 (National Center for Advancing Translational Sciences (NCATS), 2021)
